In PubChem BioAssay (NCATS):
Records with an inconclusive call do not appear. Activity calls are given as the source filed them. Calls come from the whole dose curve; as a rule, active = well fitted cell-killing curve with a large enough effect; inconclusive = small, poorly fitted or top-dose-only effect; inactive = flat fitted curve, though single readings scatter.

assay: NCATS anti-infectives library activity on HEK293 viability as a counter-qHTS vs the C. elegans viability qHTS (AID 1745854); settings: HEK293 viability counter-screen; series mostly up to 41.8 µM; activity change, negative = cytotoxicity: at the top concentration;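 note: HEK293 cells exposed to compounds for 24 hr before the viability read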
Summary of the method: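 Compound titrations (final up to 41.7 uM) were incubated with HEK293 cells for 24 hr at 37C under 5% CO2. Viable cells were quantified with CellTiter-Glo after 10 min at ambient temperature.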
% is set by controls: 0 for no effect and ±100 for the full control effect; potency is the fitted concentration of half-maximal effect.

Row | Structure (SMILES) | activity change, negative = cytotoxicity | Potency
1 | COc1ccc(C2C(C#N)=C(N)OC3=C2C(=O)CC(c2cccc4ccccc24)C3)cc1 (centres undefined) | 8.64% (inactive) | 
2 | O=C1CC(=O)c2c(Cl)c(Cl)c(Cl)c(Cl)c21 | -3.85% (inactive) | 
3 | CS(=O)(=O)c1cc(-c2ccccc2)cc(S(=O)(=O)c2ccc(CN)s2)c1 | -0.137% (inactive) | 
4 | CC(=O)Cc1cc(=O)c2c(C)cc(O)c(C3OC(CO)C(O)C(O)C3O)c2o1 (centres undefined) | 2.7% (inactive) | 
5 | Cn1c(Cn2ccc(C(F)(F)F)c(Oc3cc(Cl)cc(C#N)c3)c2=O)n[nH]c1=O | -8.49% (inactive) | 
6 | O=c1cc(-c2ccc(O)c(O)c2)oc2c([C@@H]3O[C@H](CO)[C@@H](O)[C@H](O)[C@H]3O)c(O)cc(O)c12 | 1.43% (inactive) | 
7 | CCCCC(=O)N(Cc1ccc(-c2ccccc2-c2nn[nH]n2)cc1)[C@H](C(=O)O)C(C)C | -9.69% (inactive) | 
8 | C[C@H]1CC[C@@]2(O)C(C)(C)[C@@H]3CC[C@@]2(C)[C@H]1C3 | -1.61% (inactive) | 
9 | Cc1cn2nc([C@@H]3CCCCN3C(=O)c3cc(Cl)ccc3NS(C)(=O)=O)cc2nc1N1CC[C@H](N)C1 | 9.41% [at 18.2 µM] (inactive) | 
10 | CC(=O)O[C@@]1(C)C[C@@H](O)[C@]2(O)C=CO[C@@H](OC3OC(CO)C(O)C(O)C3O)[C@@H]21 (some centres undefined) | 4.77% (inactive) | 
11 | CNC(=O)[C@@H](NC(=O)[C@H](CCCc1ccccc1)[C@H](C)N(O)C=O)C(C)(C)C | -3.98% (inactive) | 
12 | CC(C)(C)OC(=O)N[C@H]1CCCCC/C=C\[C@@H]2C[C@@]2(C(=O)NS(=O)(=O)C2CC2)NC(=O)[C@@H]2C[C@@H](OC(=O)N3Cc4cccc(F)c4C3)CN2C1=O | -4.92% (inactive) | 
13 | S=C(NCCc1ccccn1)Nc1ccc(Br)cn1 | -6.44% (inactive) | 
14 | CC(C)=CCC/C(C)=C/CC/C(C)=C/C=C/C(C)=C/C(=O)O | -12.5% (inactive) | 
15 | Cc1cccc2c3c(ccc12)C1=C(C(=O)C3=O)[C@@H](C)CO1 | -6.41% (inactive) | 
16 | COc1ccc(/C=C/C(=O)O)cc1O | -5.54% (inactive) | 
17 | CC(C)c1cnn2c(NCc3ccccc3-n3cccn3)nc(OC3CCCNC3)nc12 (centres undefined) | -26.4% (inactive) | 
18 | CC(C)CS(=O)(=O)c1oc(-c2ccc(F)cc2)nc1S(=O)(=O)c1ccccc1 |  | 3.98 µM (active)
19 | CC(C)(C)NC(=O)N[C@H](C(=O)N1C[C@H]2[C@@H]([C@H]1C(=O)NC(CC1CCC1)C(=O)C(N)=O)C2(C)C)C(C)(C)C (some centres undefined) | 6.58% (inactive) | 
20 | Nc1cc(F)ccc1NC(=O)/C=C/c1cnn(C/C=C/c2ccccc2)c1 | -3.42% (inactive) | 
21 | Cc1nc(N(C)C(=O)Cc2ccc(-c3ccccn3)cc2)sc1S(N)(=O)=O | -1.46% (inactive) | 
22 | CC(C)Nc1nc2cc(Cl)c(Cl)cc2n1[C@H]1O[C@@H](CO)[C@H](O)[C@@H]1O | -13.7% (inactive) | 
23 | C[C@@H]1O[C@@H](O[C@@H]2[C@@H](O)[C@H](OCCc3ccc(O)c(O)c3)O[C@H](CO)[C@H]2OC(=O)/C=C/c2ccc(O)c(O)c2)[C@H](O)[C@H](O)[C@H]1O | -17.1% (inactive) | 
24 | Nc1ccccc1NC(=O)c1cnccn1 | -13.4% (inactive) | 
